# Assay results: article PMC5540273 (PLoS ONE, 2017)
# “And” between values parts separate entries of the source, which are not always exact repeats. Equal entries are not always repeated. Where two headings read alike, the source gives them in different places.
# What was measured:
# [1] = system: KIT-autoinhibited; conditions: concentration: 1 μM, replicates: in singlicate; n = 1
# [2] = system: KIT; conditions: concentration: 1 μM, replicates: in singlicate, n = 1
# [3] = system: LATS1; conditions: concentration: 1 μM, replicates: in singlicate, n = 1
# [4] = system: LATS2; conditions: concentration: 1 μM, replicates: in singlicate, n = 1
# [5] = system: LCK; conditions: concentration: 1 μM, replicates: in singlicate; n = 1
# [6] = system: LIMK1; conditions: concentration: 1 μM, replicates: in singlicate, n = 1
# [7] = system: LIMK2; conditions: concentration: 1 μM, replicates: in singlicate; n = 1
# [8] = system: T1, LKB1; conditions: concentration: 1 μM, replicates: in singlicate, n = 1
# T1 construct: gene STK11
# [9] = system: T2, LOK; conditions: concentration: 1 μM, replicates: in singlicate, n = 1
# T2 construct: gene STK10
# [10] = system: LRRK2; conditions: concentration: 1 μM, replicates: in singlicate; n = 1
# [11] = system: LTK; conditions: concentration: 1 μM, replicates: in singlicate, n = 1
# [12] = system: LYN; conditions: concentration: 1 μM, replicates: in singlicate; n = 1
# [13] = system: T3, LZK; conditions: concentration: 1 μM, replicates: in singlicate, n = 1
# T3 construct: gene MAP3K13
# [14] = system: MAK; conditions: concentration: 1 μM, replicates: in singlicate, n = 1
# [15] = system: MAP3K15; conditions: concentration: 1 μM, replicates: in singlicate; n = 1
# [16] = system: MAP3K1; conditions: concentration: 1 μM, replicates: in singlicate, n = 1
# [17] = system: MAP3K2; conditions: concentration: 1 μM, replicates: in singlicate, n = 1
# [18] = system: MAP3K3; conditions: concentration: 1 μM, replicates: in singlicate; n = 1
# [19] = system: MAP3K4; conditions: concentration: 1 μM, replicates: in singlicate, n = 1
# [20] = system: MAP4K2; conditions: concentration: 1 μM, replicates: in singlicate; n = 1
# 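Note: KINOMEscan kinase panel screen.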
smiles,measurement,setting,value
CC(C)(C)n1cnc2c(N)ncnc21 [SKF-97359],%Inh,[1],30%
same,%Inh,[2],0%
same,%Inh,[3],24%
same,%Inh,[4],0%
same,%Inh,[5],0%
same,%Inh,[6],0%
same,%Inh,[7],0%
same,%Inh,[8],56%
same,%Inh,[9],0%
same,%Inh,[10],0%
same,%Inh,[11],0%
same,%Inh,[12],0%
same,%Inh,[13],15%
same,%Inh,[14],0%
same,%Inh,[15],0%
same,%Inh,[16],0%
same,%Inh,[17],0%
same,%Inh,[18],0%
same,%Inh,[19],0%
same,%Inh,[20],0%
Cc1ccc(NC(=O)c2ccnc(N3CCN(C)CC3)c2)cc1-c1ccc(C(=O)NCC2CC2)cc1 [GW775604],%Inh,[1],0%
same,%Inh,[2],27%
same,%Inh,[3],0%
same,%Inh,[4],0%
same,%Inh,[5],0%
same,%Inh,[6],0%
same,%Inh,[7],0%
same,%Inh,[8],28%
same,%Inh,[9],9%
same,%Inh,[10],0%
same,%Inh,[11],0%
same,%Inh,[12],0%
same,%Inh,[13],0%
same,%Inh,[14],0%
same,%Inh,[15],0%
same,%Inh,[16],0%
same,%Inh,[17],0%
same,%Inh,[18],0%
same,%Inh,[19],0%
same,%Inh,[20],0%
COc1ccc(CNC(=O)NC2CCN(c3ccnc(Nc4ccc(OC)cc4)n3)C2)cc1 (stereo not drawn) [GSK1379727],%Inh,[1],0%
same,%Inh,[2],16%
same,%Inh,[3],6%
same,%Inh,[4],0%
same,%Inh,[5],8%
same,%Inh,[6],0%
same,%Inh,[7],0%
same,%Inh,[8],15%
same,%Inh,[9],0%
same,%Inh,[10],0%
same,%Inh,[11],0%
same,%Inh,[12],0%
same,%Inh,[13],0%
same,%Inh,[14],7%
same,%Inh,[15],0%
same,%Inh,[16],0%
same,%Inh,[17],0%
same,%Inh,[18],0%
same,%Inh,[19],10%
same,%Inh,[20],0%
O=C(Nc1n[nH]c2cc(-c3cccc(F)c3)ccc12)C1CC1 [SB-735464],%Inh,[1],1%
same,%Inh,[2],33%
same,%Inh,[3],0%
same,%Inh,[4],18%
same,%Inh,[5],3%
same,%Inh,[6],0%
same,%Inh,[7],0%
same,%Inh,[8],0%
same,%Inh,[9],6%
same,%Inh,[10],0%
same,%Inh,[11],0%
same,%Inh,[12],9%
same,%Inh,[13],2%
same,%Inh,[14],3%
same,%Inh,[15],48%
same,%Inh,[16],22%
same,%Inh,[17],5%
same,%Inh,[18],10%
same,%Inh,[19],24%
same,%Inh,[20],6%
C[C@@H](Oc1cc(-n2cnc3ccc(NC(=O)NC(C)(C)C)cc32)sc1C(N)=O)c1ccccc1Cl [GSK346294],%Inh,[1],1%
same,%Inh,[2],20%
same,%Inh,[3],0%
same,%Inh,[4],12%
same,%Inh,[5],37%
same,%Inh,[6],0%
same,%Inh,[7],25%
same,%Inh,[8],4%
same,%Inh,[9],36%
same,%Inh,[10],0%
same,%Inh,[11],13%
same,%Inh,[12],4%
same,%Inh,[13],37%
same,%Inh,[14],0%
same,%Inh,[15],0%
same,%Inh,[16],35%
same,%Inh,[17],0%
same,%Inh,[18],0%
same,%Inh,[19],0%
same,%Inh,[20],0%
N#Cc1ccc(-c2cc(-c3c[nH]nc3-c3ccccn3)ccn2)cc1 [GW693028],%Inh,[1],5%
same,%Inh,[2],6%
same,%Inh,[3],0%
same,%Inh,[4],0%
same,%Inh,[5],0%
same,%Inh,[6],16%
same,%Inh,[7],3%
same,%Inh,[8],0%
same,%Inh,[9],0%
same,%Inh,[10],44%
same,%Inh,[11],0%
same,%Inh,[12],0%
same,%Inh,[13],0%
same,%Inh,[14],21%
same,%Inh,[15],0%
same,%Inh,[16],6%
same,%Inh,[17],0%
same,%Inh,[18],0%
same,%Inh,[19],24%
same,%Inh,[20],0%
COc1ccc(Nc2nccc(N3CCC(NC(=O)Nc4cc(C)ccc4C)C3)n2)cc1 (stereo not drawn) [GSK1379741],%Inh,[1],0%
same,%Inh,[2],25%
same,%Inh,[3],0%
same,%Inh,[4],0%
same,%Inh,[5],0%
same,%Inh,[6],0%
same,%Inh,[7],0%
same,%Inh,[8],0%
same,%Inh,[9],0%
same,%Inh,[10],0%
same,%Inh,[11],7%
same,%Inh,[12],73%
same,%Inh,[13],0%
same,%Inh,[14],28%
same,%Inh,[15],0%
same,%Inh,[16],11%
same,%Inh,[17],5%
same,%Inh,[18],0%
same,%Inh,[19],23%
same,%Inh,[20],0%
CC(C)(CN)c1nc(-c2ccc(Cl)c(O)c2)c(-c2ccncc2)[nH]1.O=C(O)C(F)(F)F [SB-477794],%Inh,[1],0%
same,%Inh,[2]; 1 µM,66% and 58%
same,%Inh,[3]; 1 µM,7% and 39%
same,%Inh,[4]; 1 µM,86% and 89%
same,%Inh,[5],99.2%
same,%Inh,[6]; 1 µM,0% and 2%
same,%Inh,[7],0%
same,%Inh,[8]; 1 µM,0% and 31%
same,%Inh,[9]; 1 µM,99.1% and 98.2%
same,%Inh,[10],0%
same,%Inh,[11]; 1 µM,18% and 30%
same,%Inh,[12],91.1%
same,%Inh,[13]; 1 µM,49% and 47%
same,%Inh,[14]; 1 µM,41% and 0%
same,%Inh,[15],0%
same,%Inh,[16]; 1 µM,22% and 7%
same,%Inh,[17]; 1 µM,43% and 35%
same,%Inh,[18],0%
same,%Inh,[19]; 1 µM,0% and 13%
same,%Inh,[20],0%
CNc1ncnc2[nH]ncc12 [SKF-18355],%Inh,[1],20%
same,%Inh,[2],18%
same,%Inh,[3],0%
same,%Inh,[4],0%
same,%Inh,[5],6%
same,%Inh,[6],0%
same,%Inh,[7],0%
same,%Inh,[8],38%
same,%Inh,[9],0%
same,%Inh,[10],0%
same,%Inh,[11],0%
same,%Inh,[12],0%
same,%Inh,[13],27%
same,%Inh,[14],2%
same,%Inh,[15],0%
same,%Inh,[16],2%
same,%Inh,[17],14%
same,%Inh,[18],0%
same,%Inh,[19],0%
same,%Inh,[20],0%
